The values that follow come from the supplement of paper PMC6555819.

Common to all, as to experiment: PBM binding z-score (relative to random genomic background probes); higher = stronger binding; sequences stand for … in GC…GCGATTGACAGCGTAGAATGAAGG
Experiment [1] deals with FXR:RXRa (NR concentration 270 nM, RXRa partner concentration 90 nM). An outline of the steps: (§1)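 Custom Agilent 4×180K protein-binding microarrays carried double-stranded probes. Their 34-nt variable regions held direct-repeat seeds, single-nucleotide variants, half-site ablations and random human genomic background sequences. Arrays were incubated 1 h with ligand-free nuclear receptor dimers in PBS pH 7.4, 2% milk, 0.02% Triton X-100, 1 mM DTT, 0.2 mg/mL BSA and 0.4 mg/ml salmon testes DNA. Antibodies against each partner (one per run) detected binding, and scanned fluorescence was regression-normalized. Binding z-scores use random background probes as reference.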

In experiment [2] the test system is LXRa:RXRa (NR concentration 270 nM, RXRa partner concentration 90 nM). In short, it runs like this: as §1
For experiment [3], the system named is LXRa homodimer (NR concentration 270 nM). An outline of the steps: as §1
The test system of experiment [4] is LXRb:RXRa (NR concentration 270 nM, RXRa partner concentration 90 nM). An outline of the steps:
as §1

Experiment [5] relates to LXRb homodimer (NR concentration 270 nM). An outline of the steps: as §1
Experiment [6] relates to PPARa:RXRa (NR concentration 270 nM, RXRa partner concentration 90 nM). In short, it runs like this: as §1
Experiment [7] deals with PPARg:RXRa (NR concentration 180 nM, RXRa partner concentration 90 nM). An outline of the steps:
as §1

The test system of experiment [8] is PPARg:RXRa 270nM:90nM, anti-RXR (NR concentration 270 nM, RXRa partner concentration 90 nM). In short, it runs like this:
as §1

Experiment [9] deals with PPARg:RXRa 30nM:10nM, anti-RXR (NR concentration 30 nM, RXRa partner concentration 10 nM). An outline of the steps:
as §1

Experiment [10] deals with PPARg:RXRa 90nM:30nM, anti-RXR (NR concentration 90 nM, RXRa partner concentration 30 nM). In short, it runs like this: as §1
For experiment [11], the system named is PPARg:RXRa DBDmut IVT, anti-RXR (DBD mutation: RXRa K156A/R161A, NR concentration 270 nM, RXRa partner concentration 90 nM). An outline of the steps:
as §1

In experiment [12] the test system is PPARg:RXRa IVT, anti-PPARg (NR concentration 270 nM, RXRa partner concentration 90 nM). An outline of the steps:
as §1

Experiment [13] concerns PPARg DBDmut:RXRa IVT, anti-PPARg (DBD mutation: PPARg1 K132A/R137A, NR concentration 270 nM, RXRa partner concentration 90 nM). An outline of the steps:
as §1

For experiment [14], the system named is PPARg DBDmut IVT, anti-PPARg (DBD mutation: PPARg1 K132A/R137A, NR concentration 270 nM). In short, it runs like this:
as §1

Experiment [15] has as its system PPARg homodimer (NR concentration 180 nM). An outline of the steps: as §1
Experiment [16] relates to PXR:RXRa (NR concentration 270 nM, RXRa partner concentration 90 nM). An outline of the steps: as §1
The test system of experiment [17] is PXR homodimer (NR concentration 270 nM). An outline of the steps: as §1
The test system of experiment [18] is RARa:RXR (NR concentration 270 nM, RXRa partner concentration 90 nM). In short, it runs like this: as §1
The test system of experiment [19] is RARa homodimer (NR concentration 270 nM). An outline of the steps:
as §1

Experiment [20] concerns RARb:RXRa (NR concentration 270 nM, RXRa partner concentration 90 nM). In short, it runs like this:
as §1

As for CCTACTGGGCCACGAAAGGTCCTTGATTCAGTGA, the PBM binding z-score in [1] was -0.183; in experiment [2] it was -0.157; in experiment [3], -0.498; in experiment [4], -0.372; in [5] it was -0.947; in [6] it was 1.21. Further, the PBM binding z-score in [7] was 1.24; in experiment [8], 1.23; in experiment [9], -0.391; in experiment [10] it was 0.635; in experiment [11] it was 5.26; in experiment [12], 4.89. Also, the PBM binding z-score in [13] is -0.745; in experiment [14] it was -0.678; in experiment [15] it was -0.351; in experiment [16] it was -0.149; in experiment [17], -0.492; in [18] it was 0.131. Also, the PBM binding z-score in experiment [19] is -0.655; in experiment [20] it was 0.686.

CCTCGGAGGACAACCGGAGGTCAGAGCTGCCAGA: the PBM binding z-score in experiment [1] is 1.26; in experiment [2] it was 2.64; in experiment [3], 2.71; in experiment [4] it was 1.52; in experiment [5], -0.532; in experiment [6], 1.78. The PBM binding z-score in experiment [7] is 0.316; in [8], 0.642; in [9], -0.954; in experiment [10], 0.0511; in [11], -0.468; in experiment [12] it was 0.238. Further, the PBM binding z-score is -0.802 in experiment [13]; -1.28 in experiment [14]; 1.17 in experiment [15]; 2.33 in experiment [16]; 0.578 in experiment [17]; 2.46 in experiment [18]. Besides, the results for the PBM binding z-score in experiment [19] and in experiment [20] were 0.0885 and 2.98, respectively.

Turning to GCTGCTAGGTTAACTGATGGTCAGCTAAAGCTCG, the PBM binding z-score was -0.137 in experiment [1]; 1.44 in experiment [2]; -0.782 in experiment [3]; 0.138 in experiment [4]; -0.9 in experiment [5]; 0.846 in [6]. For the same sequence, the PBM binding z-score was -0.15 in [7]; 0.209 in experiment [8]; -0.499 in experiment [9]; -0.243 in experiment [10]; 2.43 in experiment [11]; 1.36 in experiment [12]. In addition, the PBM binding z-score is -1.35 in [13]; -0.847 in experiment [14]; -0.127 in experiment [15]; 0.00634 in [16]; -0.91 in [17]; 0.512 in [18]. In addition, the PBM binding z-score in [19] was -1.49; in experiment [20] it was 1.54.

For CCAACTAGGTCATTGACAGGACAGTGAATAGTAA, the PBM binding z-score in experiment [1] is 4.34; in [2], 3.06; in [3], 0.961; in experiment [4] it was 2.18; in [5], 0.671; in [6], 3.92. Besides, the PBM binding z-score was 5.95 in [7]; 5.66 in experiment [8]; 2.77 in [9]; 5.03 in experiment [10]; 7.67 in [11]; 7.49 in experiment [12]. For the same sequence, the PBM binding z-score in experiment [13] stood at 1.99; in experiment [14], 0.953; in [15], 1.89; in [16], 1.68; in experiment [17], 0.805; in experiment [18], 2.23. In addition, the PBM binding z-score in [19] worked out at 1.58; in experiment [20], 3.77.

On to ATCGAACGGTCGACGAGGTGAGTATACACCGTTT, for which the PBM binding z-score in [1] was -0.18; in experiment [2] it was -0.425; in experiment [3], -0.327; in experiment [4], -0.336; in experiment [5] it was -0.463; in experiment [6] it was -0.0739. The PBM binding z-score was 0.937 in experiment [7]; -0.158 in [8]; -0.0439 in experiment [9]; -0.375 in [10]; -0.724 in experiment [11]; 0.667 in experiment [12]. Moreover, the PBM binding z-score was 0.31 in experiment [13]; 0.651 in experiment [14]; -0.218 in [15]; -0.192 in experiment [16]; -0.411 in [17]; -0.0707 in experiment [18]. The PBM binding z-score is -0.605 in [19] and 0.92 in [20].

With CGTCCAAGGTCAATGCTAGGCCAGTGAAAGCATT, the PBM binding z-score in [1] worked out at 6.44; in experiment [2], 4.55; in experiment [3] it was 0.299; in experiment [4], 3.51; in [5] it was 0.207; in experiment [6], 4.74. The PBM binding z-score is 3.02 in experiment [7]; 4.07 in experiment [8]; 1.14 in experiment [9]; 2.82 in experiment [10]; 2.99 in experiment [11]; 3.13 in experiment [12]. For the same sequence, the PBM binding z-score in [13] was -0.61; in [14], -0.971; in [15], 2.78; in experiment [16], 3.64; in experiment [17], 0.593; in experiment [18], 4.31. Further, the PBM binding z-score was 0.644 in experiment [19] and 4.96 in experiment [20].

For the sequence TAGCCTAGGTCATTGGGCTAGTATAGTACGCATC, the PBM binding z-score in experiment [1] was 4.29; in experiment [2] it was 3.19; in [3], 0.404; in experiment [4], 1.81; in [5] it was -0.386; in experiment [6], 3.63. The PBM binding z-score turned out to be 2.59 in [7]; 3.08 in experiment [8]; 0.744 in experiment [9]; 1.97 in experiment [10]; 1.65 in experiment [11]; 3.11 in experiment [12]. The PBM binding z-score is 0.176 in [13]; -0.547 in experiment [14]; 0.811 in experiment [15]; 1.4 in [16]; -0.602 in experiment [17]; 1.91 in [18]. The values for the PBM binding z-score in experiment [19] and in experiment [20] were -0.44 and 3.46, respectively.
